Measured values from PubChem BioAssay (NCATS).
“And” between values parts separate entries of the source, which are not always exact repeats. Equal values may be shown once. Records with an inconclusive call do not appear.

assay: qHTS Assay for Lipid Storage Modulators (AID 1519); settings: Drosophila S3 cells, BODIPY lipid droplet/cell ratio, laser cytometry; measured here: lipid channel max response; cells loaded with oleic acid
Method in brief: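 Cells seeded at 5,000 per well were treated with compounds over a concentration series and loaded with oleic acid (400 uM, as added). Lipid droplet fluorescence (488 nm excitation, 500-530 nm channel) was read by laser-scanning cytometry and normalized to 20 uM Triacsin C.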

Structure (SMILES)	max response
O=C1C(O)=C(O)C(=O)C(O)=C1O	-3.42% and 27.1%
COc1ccc(C(=O)c2ccccc2)c(O)c1	-14.1% and 8.45%
COc1ccc(C(Cl)=C(c2ccc(OC)cc2)c2ccc(OC)cc2)cc1	-12.3%
COc1ccc(C(=O)c2ccccc2O)c(O)c1	-18.3% and 15.8%
CN=C(N)NCCC[C@H](N)C(=O)O	-15.5%
NC(=O)c1ccccc1O	29.8%
CN1CCC[C@@H]1CCO[C@](C)(c1ccccc1)c1ccc(Cl)cc1	-13.1%
O=C(O)CCC(=O)Nc1ccc(S(=O)(=O)Nc2nccs2)cc1	3.26% and 28.6%
CCN(CC)CCNC(=O)c1cc(Br)c(N)cc1OC	-8.36% and 21.9%
COc1cc(NS(=O)(=O)c2ccc(N)cc2)ncn1	1.51% and 9.04%
O=C(O)c1ccc(S(=O)(=O)N(Cl)Cl)cc1	34.6%
Cc1ncc(CO)c(C=O)c1O	-15.3%
CN(C)CCC[C@@]1(c2ccc(F)cc2)OCc2cc(C#N)ccc21	4.25% and 5%
CCN(CC)CCNC(=O)COc1ccc(OC)cc1	4.41% and 33.1%
CCCN(CCC)S(=O)(=O)c1ccc(C(=O)O)cc1	0.939% and 10.4%
COc1cc(N)c(Cl)cc1C(=O)NC1CCN(Cc2ccccc2)CC1	-0.303% and 10.6%
Oc1c(Cl)cc(Cl)c(Cl)c1Cc1c(O)c(Cl)cc(Cl)c1Cl	27%
c1ccc(CC2=NCCN2)cc1	-4.35% and 15.7%
CC(C)(C)NC[C@H](O)COc1nsnc1N1CCOCC1	6.06% and 5.65%
CCN(CC)CCNc1ccc(CO)c2sc3ccccc3c(=O)c12	-16.8% and -5.8%
CNCCc1ccccn1	1.76% and 22.8%
N=C(N)N1CCc2ccccc2C1	-6.4%
O=C(CCCN1CC=C(n2c(=O)[nH]c3ccccc32)CC1)c1ccc(F)cc1	-9.23% and 27.6%
C[N+]12CCC(CC1)C(OC(=O)C(O)(c1ccccc1)c1ccccc1)C2 (stereo unspecified)	15.6%
CCOc1ccc(NC(C)=O)cc1	-4.32%
NC(N)=NCc1cccc(I)c1	-12.1%
